PubChem BioAssay AID1159580 (chemical genetic matrix, 2015)
In all, about 5,500 compounds went through this assay and about 2,000 (36%) were called active. Not shown: some 18% with an inconclusive outcome. No stated cut-off is given here; in the data, active means normalized growth mostly below about 0.91 (no sharp cut-off); inconclusive means no clear call, values can overlap the other calls; inactive means mostly above about 0.92. The list shows a part of the results.

Assay: chemical genetic growth profiling, strain panel (AID 1159580);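 further: tested at 20 µM; growth read once vehicle control cultures reached saturation at 30 °C; 1 = growth at the plate median or of vehicle wells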
Settings: growth OD
[1] = S. cerevisiae deletion strains, locus YHR030C, strain SLT2, stronger effect = lower value
[2] = S. cerevisiae deletion strains, locus YJL095W, strain BCK1, stronger effect = lower value

Measured: normalized growth

CN[C@H]1C[C@@H](N)[C@H](O)[C@@H](O[C@@H]2O[C@H](CO)[C@@H]3OC4(O[C@@H]3[C@@H]2O)O[C@H](C(N)CO)[C@H](O)[C@H](O)[C@H]4O)[C@@H]1O (stereo partly specified)
inactive: [1] 1.05 | S. cerevisiae deletion strains, locus YHR079C, strain IRE1, stronger effect = lower value 1.05 | [2] 1.05 | S. cerevisiae deletion strains, locus YJR066W, strain TOR1, stronger effect = lower value 0.982 | S. cerevisiae deletion strains, locus YLR113W, strain HOG1, stronger effect = lower value 1.02 | S. cerevisiae deletion strains, locus YNL183C, strain NPR1, stronger effect = lower value 0.969 | S. cerevisiae deletion strains, locus YOR231W, strain MKK1, stronger effect = lower value 1.03 | S. cerevisiae deletion strains, locus YPL256C, strain CLN2, stronger effect = lower value 1.03

Nc1nc2ncc(C(=O)O)nc2c(=O)[nH]1
inactive: S. cerevisiae deletion strains, locus YAL013W, strain DEP1, stronger effect = lower value 1.01 | S. cerevisiae deletion strains, locus YBR021W, strain FUR4, stronger effect = lower value 1 | S. cerevisiae deletion strains, locus YBR229C, strain ROT2, stronger effect = lower value 1.01 | S. cerevisiae deletion strains, locus YCL029C, strain bik1, stronger effect = lower value 1.03 | S. cerevisiae deletion strains, locus YDL035C, strain GPR1, stronger effect = lower value 1 | S. cerevisiae deletion strains, locus YDL074C, strain BRE1, stronger effect = lower value 1.01 | S. cerevisiae deletion strains, locus YDL101C, strain DUN1, stronger effect = lower value 1.01 | S. cerevisiae deletion strains, locus YDL134C, strain PPH21, stronger effect = lower value 1.01 | S. cerevisiae deletion strains, locus YDL185W, strain tfp1, stronger effect = lower value 1.04 | S. cerevisiae deletion strains, locus YDL192W, strain arf1, stronger effect = lower value 1.03 | S. cerevisiae deletion strains, locus YDR101C, strain arx1, stronger effect = lower value 1.03 | S. cerevisiae deletion strains, locus YDR162C, strain NBP2, stronger effect = lower value 1.03 | S. cerevisiae deletion strains, locus YDR318W, strain mcm21, stronger effect = lower value 1.02 | S. cerevisiae deletion strains, locus YDR388W, stronger effect = lower value 1.02 | S. cerevisiae deletion strains, locus YDR502C, strain sam2, stronger effect = lower value 1.04 | S. cerevisiae deletion strains, locus YEL061C, strain CIN8, stronger effect = lower value 1.01 | S. cerevisiae deletion strains, locus YER110C, stronger effect = lower value 1.05 | S. cerevisiae deletion strains, locus YER155C, strain BEM2, stronger effect = lower value 1.01 | S. cerevisiae deletion strains, locus YER167W, strain BCK2, stronger effect = lower value 1.01 | S. cerevisiae deletion strains, locus YGL078C, strain dbp3, stronger effect = lower value 1.03 | S. cerevisiae deletion strains, locus YGL086W, strain mad1, stronger effect = lower value 1 | S. cerevisiae deletion strains, locus YGL248W, strain PDE1, stronger effect = lower value 1.02 | S. cerevisiae deletion strains, locus YGR078C, strain PAC10, stronger effect = lower value 1.01 | S. cerevisiae deletion strains, locus YGR135W, strain pre9, stronger effect = lower value 1.01 | S. cerevisiae deletion strains, locus YGR252W, strain gcn5, stronger effect = lower value 1.07 | [1] 1.01 | S. cerevisiae deletion strains, locus YHR079C, strain IRE1 (second series), stronger effect = lower value 1.05 | S. cerevisiae deletion strains, locus YHR094C, strain hxt1, stronger effect = lower value 1.04 | S. cerevisiae deletion strains, locus YHR129C, strain ARP1, stronger effect = lower value 1.01 | S. cerevisiae deletion strains, locus YHR200W, strain rpn10, stronger effect = lower value 1 | S. cerevisiae deletion strains, locus YIL066C, strain RNR3, stronger effect = lower value 1.02 | S. cerevisiae deletion strains, locus YIL073C, strain SPO22, stronger effect = lower value 1.1 | S. cerevisiae deletion strains, locus YIL125W, strain kgd1, stronger effect = lower value 1.03 | S. cerevisiae deletion strains, locus YIR030C, strain dcg1, stronger effect = lower value 1.04 | [2] 1.01 | S. cerevisiae deletion strains, locus YJL134W, strain LCB3, stronger effect = lower value 1.01 | S. cerevisiae deletion strains, locus YJL168C, strain set2, stronger effect = lower value 1.05 | S. cerevisiae deletion strains, locus YJL187C, strain SWE1 (second series), stronger effect = lower value 1.01 | S. cerevisiae deletion strains, locus YJR043C, strain POL32, stronger effect = lower value 0.997 | S. cerevisiae deletion strains, locus YKL009W, strain mrt4, stronger effect = lower value 1.02 | S. cerevisiae deletion strains, locus YKL068W, stronger effect = lower value 1.03 | S. cerevisiae deletion strains, locus YKL085W, strain MDH1 (second series), stronger effect = lower value 1.01 | S. cerevisiae deletion strains, locus YKL085W, strain MDH1, stronger effect = lower value 1.01 | S. cerevisiae deletion strains, locus YKR001C, strain vps1, stronger effect = lower value 1.02 | S. cerevisiae deletion strains, locus YLR039C, strain RIC1, stronger effect = lower value 1.03 | S. cerevisiae deletion strains, locus YLR058C, strain SHM2, stronger effect = lower value 1.01 | S. cerevisiae deletion strains, locus YLR102C, strain apc9, stronger effect = lower value 1.04 | S. cerevisiae deletion strains, locus YLR262C, strain YPT6, stronger effect = lower value 1.03 | S. cerevisiae deletion strains, locus YLR268W, strain sec22, stronger effect = lower value 1.04 | S. cerevisiae deletion strains, locus YLR330W, strain CHS5, stronger effect = lower value 1.01 | S. cerevisiae deletion strains, locus YLR342W, strain FKS1 (second series), stronger effect = lower value 0.998 | S. cerevisiae deletion strains, locus YLR371W, strain rom2, stronger effect = lower value 1.06 | S. cerevisiae deletion strains, locus YLR418C, strain cdc73, stronger effect = lower value 1.03 | S. cerevisiae deletion strains, locus YML016C, strain PPZ1, stronger effect = lower value 1.01 | S. cerevisiae deletion strains, locus YML032C, strain rad52, stronger effect = lower value 1.02 | S. cerevisiae deletion strains, locus YML124C, strain tub3, stronger effect = lower value 1.02 | S. cerevisiae deletion strains, locus YMR078C, strain ctf18, stronger effect = lower value 1.05 | S. cerevisiae deletion strains, locus YMR223W, strain ubp8, stronger effect = lower value 1.03 | S. cerevisiae deletion strains, locus YMR307W, strain GAS1, stronger effect = lower value 1.01 | S. cerevisiae deletion strains, locus YNL067W, strain RPL9B, stronger effect = lower value 1.01 | S. cerevisiae deletion strains, locus YNL153C, strain GIM3, stronger effect = lower value 1.01 | S. cerevisiae deletion strains, locus YNL233W, strain BNI4, stronger effect = lower value 1 | S. cerevisiae deletion strains, locus YNL250W, strain rad50, stronger effect = lower value 1.03 | S. cerevisiae deletion strains, locus YNL271C, strain bni1, stronger effect = lower value 1.03 | S. cerevisiae deletion strains, locus YNL298W, strain CLA4, stronger effect = lower value 1.04 | S. cerevisiae deletion strains, locus YNL307C, strain MCK1, stronger effect = lower value 1.06 | S. cerevisiae deletion strains, locus YNL322C, strain KRE1, stronger effect = lower value 1.01 | S. cerevisiae deletion strains, locus YNR052C, strain pop2, stronger effect = lower value 1.03 | S. cerevisiae deletion strains, locus YOL012C, strain htz1 1.02 | S. cerevisiae deletion strains, locus YOL147C, strain pex11, stronger effect = lower value 1.04 | S. cerevisiae deletion strains, locus YOR061W, strain CKA2, stronger effect = lower value 1.02 | S. cerevisiae deletion strains, locus YOR069W, strain VPS5, stronger effect = lower value 1.01 | S. cerevisiae deletion strains, locus YOR136W, strain idh2, stronger effect = lower value 1.04 | S. cerevisiae deletion strains, locus YOR144C, strain elg1, stronger effect = lower value 1.03 | S. cerevisiae deletion strains, locus YOR184W, strain ser1, stronger effect = lower value 1.04 | S. cerevisiae deletion strains, locus YOR316C, strain cot1, stronger effect = lower value 1.06 | S. cerevisiae deletion strains, locus YPL055C, strain LGE1, stronger effect = lower value 1.01 | S. cerevisiae deletion strains, locus YPR119W, strain clb2, stronger effect = lower value 1.03 | S. cerevisiae deletion strains, locus YPR141C, strain kar3, stronger effect = lower value 1.02 | S. cerevisiae deletion strains, locus YPR163C, strain tif3, stronger effect = lower value 1.05 | S. cerevisiae deletion strains, locus YPR167C, strain met16, stronger effect = lower value 1.06 | S. cerevisiae deletion strains, strain wtn01, stronger effect = lower value 1.02 | S. cerevisiae strains, strain wild type, stronger effect = lower value 1.01
